In the library only some 1.4% were active in any assay of this set; here they are far more common.
PV pol inh – inhibitors of poliovirus RNA polymerase binding and polymerization | poliovirus polymerase elongation, fluorescence polarization; active compounds read low | % elongation, % (compound at 16.7 µg/mL) | 0.66% of 150,000 active | AID 588519; in the data active = % elongation below about 90%
MenB inh – Mtb MenB enzyme inhibition | P9WNP5 | MenB enzyme assay, absorbance read-out | inhibition, % (no concentration beside the values) | 0.43% of 100,000 active; in the data active = inhibition above about 21%, passing the limit was not always enough
MbtI inh – MbtI salicylate synthase inhibition; P9WFX0; purified MbtI enzyme, fluorescence intensity read-out; inhibition, % (no concentration beside the values); 0.89% of 100,000 active; AID 493033; in the data active = inhibition mostly above about 56%, no sharp cut-off; inactive = mostly below about 77%
Target sequence (P9WFX0 whole entry, looked up): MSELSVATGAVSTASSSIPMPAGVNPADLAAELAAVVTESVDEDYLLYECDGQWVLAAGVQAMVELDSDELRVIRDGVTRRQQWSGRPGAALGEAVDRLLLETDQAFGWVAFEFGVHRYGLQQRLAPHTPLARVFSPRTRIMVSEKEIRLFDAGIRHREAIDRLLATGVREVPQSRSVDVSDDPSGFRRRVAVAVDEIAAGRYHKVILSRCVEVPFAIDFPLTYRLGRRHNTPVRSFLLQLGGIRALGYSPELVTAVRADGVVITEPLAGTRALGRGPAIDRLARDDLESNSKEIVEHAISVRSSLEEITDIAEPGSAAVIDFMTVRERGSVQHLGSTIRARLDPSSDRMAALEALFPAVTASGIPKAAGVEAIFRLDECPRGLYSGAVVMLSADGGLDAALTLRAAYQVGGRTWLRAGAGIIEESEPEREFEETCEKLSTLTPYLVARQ
Large screens that a line does not name were inactive.

O=C(CSc1nnnn1-c1ccccc1)N/N=C/c1ccc(Cl)cc1Cl	none
O=C(NCc1ccco1)C(c1ccccc1)N(Cc1ccco1)C(=O)Cn1nnc2ccccc21 (stereo not given)	MenB inh 34
Cc1ccccc1N=Cc1sc2ccccc2c1O	none
Cc1ccc(C(=O)CCC(=O)Nc2ccc(Br)c(C)c2)cc1	none
O=C(CN1C(=O)S/C(=C\c2cccs2)C1=O)OCC(=O)c1ccc[nH]1	none
Cc1ccc(OC(=O)c2cc(-c3ccc4c(c3)OCCO4)on2)cc1C	none (no result: MenB inh, MbtI inh)
CCOC(=O)c1c(NC(=O)c2cc(C)on2)sc(C)c1C	PV pol inh 78 (no result: MenB inh, MbtI inh)
Cc1c(O)ccc(C(=O)COc2ccccc2)c1O	none
Cc1nn(Cc2c(Cl)cccc2Cl)c(Cl)c1CN1CCN(CC(=O)N2CCCC2)CC1	PV pol inh 87
CCOC(=O)c1s/c(=N/N=C(C)C)n(C)c1C	MbtI inh 56.2
O=C1C(Sc2ccccc2)=C/C(=N/S(=O)(=O)c2cccs2)c2ccccc21	none
O=C(/C=C/c1ccccc1)ON1C(=O)CCC1=O	PV pol inh 35.0 (no result: MbtI inh)
CCOC(=O)Cn1cc(C)c(=O)[nH]c1=O	none
Cc1cccc(-c2nnc(C3CCN(S(=O)(=O)c4cccc(Cl)c4)CC3)o2)c1	none (no result: MenB inh, MbtI inh)
CC(C)NC(=O)n1cc(F)c(=O)[nH]c1=O	none (no result: MbtI inh)
NC(=O)/C=C1\NC(=O)CS1	none (no result: MenB inh)
S=c1sscc1-c1ccccc1	PV pol inh 53.0 (no result: MbtI inh)
CCn1c(=O)sc2cccc(Cl)c21	none
CN(C)S(=O)(=O)c1ccc(S(=O)(=O)N2CCC(c3nc4ccccc4s3)CC2)cc1	MenB inh 29
CC(=O)N=c1scc(-c2ccccc2)n1-c1ccc(Cl)cc1	none (no result: MenB inh)
O=C1COc2ccc(-c3cc(-c4ccccc4)c4c(n3)-c3ccccc3OC4)cc2N1	none (no result: MenB inh, MbtI inh)
O=C1C(Nc2ccccc2)=CC(=O)c2ncccc21	PV pol inh 82.0
COc1ccc(-n2nc3cc(C)c(NC(=O)c4ccc5c(c4)OCO5)cc3n2)cc1	none
CN(C)S(=O)(=O)c1ccc2nnn(OCc3ccccc3)c2c1	none
COc1ccc(CC#N)cc1	none
N#Cc1ccc(C2Oc3ccccc3C3CC(c4ccc5c(c4)OCCO5)=NN32)cc1 (stereo not given)	none
O=C1N(Cc2ccccc2)c2cccc3cccc(c23)N1Cc1ccccc1	none
CSC1=C(C#N)C2(CCCC2)C(C#N)C(=O)N1 (stereo not given)	none (no result: MenB inh)
N#Cc1ccccc1OCC(=O)c1cccs1	none
COC(=O)c1ccc(C(=S)NCC(OC)OC)cc1	PV pol inh 79.0, MbtI inh 86.5
Cc1csc(Nc2ccc(Cl)cc2)n1	MbtI inh 63
CCOC(=O)CC(NC(=O)N1CCC(CN2CCC(C)CC2)CC1)c1ccccc1 (stereo not given)	PV pol inh 49 (no result: MenB inh, MbtI inh)
O=C(C1CCCN1c1nnc(N2CCCC2=O)s1)N1CCN(c2ccccc2)CC1 (stereo not given)	none
CC1=CC(=O)c2ccccc2C1=O	none
Cc1cccc(C)c1OCc1nc2c3cnn(-c4ccccc4Br)c3ncn2n1	none (no result: MenB inh, MbtI inh)
N#CC(C#N)=CC1CCCCC1	none
O=C(/C=C/S(=O)(=O)c1ccc(Cl)cc1)c1ccc(F)cc1	MbtI inh 98
O=c1oc2c3c(c(Cl)cc2c2c1CCC2)OCN(Cc1ccccc1)C3	none
CN1C(=O)/C(=C\c2cccc(C(F)(F)F)c2)c2ccccc21	none
O=c1nc2n(c3ncccc13)CCC2	none
Clc1ncnc2sc3c(c12)CCC3	MbtI inh 88.9
CC(=O)Nc1ccc(NC(=O)c2oc3c(c2C)-c2nn(Cc4ccccc4Cl)cc2CC3)cc1	none (no result: MenB inh, MbtI inh)
O=C(NCCn1cnc2cccnc21)Nc1ccccc1-c1ccccc1	none
CCOC(=O)c1c(NC(=O)c2cc(CC)on2)sc(C)c1C	PV pol inh 90 (no result: MenB inh, MbtI inh)
O=C(COC(=O)c1ccccc1NCc1ccco1)c1ccc(Cl)cc1	none
Cc1cccc(-n2ccnc2SCC(=O)N2CCN(C(=O)C3COc4ccccc4O3)CC2)c1 (stereo not given)	none
CCOC(=O)C1CCCN(C(=O)c2ccc3c(c2)N(C)CCS3)C1 (stereo not given)	none
O=C(CSc1nc2ccccc2o1)c1ccccc1	none (no result: MbtI inh)
CCOC(=O)c1c(NC(=O)c2cc(CC(C)C)on2)sc(C(C)=O)c1C	PV pol inh 81 (no result: MenB inh, MbtI inh)
N=c1c2c3c(sc2ncn1CCCO)CCCCC3	none
N#CCCC(=O)c1ccco1	none
Cn1nc(C(=O)NCc2cccc(Cl)c2)c2c1-c1ccccc1SC2	none (no result: MenB inh, MbtI inh)
Cc1cccc(NC(=O)c2oc3ccccc3c2NC(=O)Cc2coc3c(C)c(C)ccc23)c1	none (no result: MenB inh, MbtI inh)
CC1CCN(c2c(N)cccc2Cl)CC1	none (no result: MbtI inh)
Cc1sc2nc(-c3ccccc3O)[nH]c(=O)c2c1C	PV pol inh 75 (no result: MbtI inh)
CN(C)CCNC(=O)c1ccc(Br)s1	PV pol inh 89
Cc1ncc(CC(=O)n2cc(C(=O)c3cc(F)ccc3O)cn2)s1	none
O=C(CSc1ncccn1)c1ccc(C2CCCCC2)cc1	none (no result: MenB inh)
CCN1CN=C(Nc2nc(C)c3cc(C)ccc3n2)NC1	none
CCC(C)NC(=O)CCC(=O)NNc1nc2ccccc2c2nc(C)nn12 (stereo not given)	PV pol inh 36.0 (no result: MenB inh, MbtI inh)
CCC1CCCCN1C(=O)CSc1nnc(-c2cccnc2)n1-c1ccc(OC)cc1 (stereo not given)	none
CCOC(=O)c1c(NC(=O)c2cc(-c3ccc(Cl)cc3)on2)sc(C)c1C	none (no result: MenB inh, MbtI inh)
CN(C)CCCNc1nn2c(=O)c3ccccc3nc2c2ccccc12	PV pol inh 82
Cc1ccc2c(cnn2C(=O)CCC(=O)NCc2ccccc2)c1	none
CN(CC(=O)Nc1ccc(C(N)=O)cc1)Cc1ccc(C(F)(F)F)cc1	none
CCOc1cc(C#N)cc(Cl)c1O	none
OC1C(c2ccccc2)=NNC1c1ccccc1 (stereo not given)	none
Cc1cccc(O)c1O	MbtI inh 85.8
CCCN1CCN(C(=O)c2ccccc2CSc2ncn[nH]2)CC1	none
CCOc1ccc(C(O)C2CCNCC2)cc1 (stereo not given)	none
COc1ccc(Cc2nn3c(Cc4ccccc4)nnc3s2)cc1	MbtI inh 93.1
C1=CCC2NC(C1)Cc1ccccc12 (stereo not given)	MenB inh 29.3
COc1ccc(SS(=O)(=O)c2ccc(OC)c(NC(C)=O)c2)cc1NC(C)=O	MbtI inh 91
CN(Cc1ccccc1)C(=O)c1cc(-c2ccco2)[nH]n1	none
COc1ccc2c(c1)C(C(C#N)C#N)c1c(nc(N)c(C#N)c1N)O2 (stereo not given)	none
Cc1ccc(CN2CCC(CNC(=O)Nc3ccccc3F)C2)cc1 (stereo not given)	none
Cc1ccc(C)n1CCC(=O)O	PV pol inh 69.0
COC(=O)/C=C1/OC(c2ccccc2)=CC1=O	MbtI inh 89
Cc1ccc(Sc2ccc(CO)o2)cc1	none
CCOc1ccc(NC(=O)N2CCC(CN3CCC(C)CC3)CC2)cc1	none (no result: MenB inh, MbtI inh)
CN(Cc1ccccc1)C(=O)CSc1nnnn1C	none
O=C1NC2=C(C(=O)NN(c3ccccc3)C2)C(c2ccccc2)N1 (stereo not given)	none
CC[n+]1cccc(-c2nc3ccccc3o2)c1	none
O=C(COc1ccc(Cl)cc1)OCc1ccc(Br)cc1	none (no result: MenB inh)
C[C@]12CC[C@@H]3c4ccc(O)cc4CC[C@H]3[C@@H]1C[C@@H](O)[C@@H]2O	none
CN1/C(=C/C(=O)C2CCC2)C(C)(C)c2ccccc21	none
C/C(=C/C(=O)O)C(=O)Nc1nc(-c2cccs2)cs1	MbtI inh 72 (no result: PV pol inh)
O=C(NCCc1c[nH]c2ccccc12)c1ccc(Cl)c(S(=O)(=O)N2CCCC2)c1	none (no result: MenB inh)
CCOC=C1C(=O)c2ccccc2C1=O	none

Screening results (PubChem BioAssay)
